Test results from PubChem BioAssay AID651636 (Sanford-Burnham Center for Chemical Genomics, 2012).
The whole screen tested about 360,000 compounds, of which about 3,000 (0.83%) were called active. The entries come from a sample that favours actives as a whole. Unmarked numbers belong to inactive results. Cut-off read from the data, not from the text of the source: active = inhibition above about 38%; inactive = the rest.

What follows are compounds tested against G-protein coupled receptor 183 (Homo sapiens) (UniProt P32249) (assay: blockers of oxysterol-driven EBI2 arrestin signaling – cell-based, luminescence, 7a,25-OHC stimulation, uHTS, primary screen (AID 651636;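 note: enzyme fragment complementation signal reports receptor beta-arrestin coupling in cells; 0% = agonist plus DMSO wells and 100% = wells without agonist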)). Conditions: EBI2 beta-arrestin recruitment, 7a,25-OHC stimulated, at 5 µM, hits give high values.
Sequence of G-protein coupled receptor 183 (Homo sapiens) (P32249 whole entry, looked up, the tested form may be a part): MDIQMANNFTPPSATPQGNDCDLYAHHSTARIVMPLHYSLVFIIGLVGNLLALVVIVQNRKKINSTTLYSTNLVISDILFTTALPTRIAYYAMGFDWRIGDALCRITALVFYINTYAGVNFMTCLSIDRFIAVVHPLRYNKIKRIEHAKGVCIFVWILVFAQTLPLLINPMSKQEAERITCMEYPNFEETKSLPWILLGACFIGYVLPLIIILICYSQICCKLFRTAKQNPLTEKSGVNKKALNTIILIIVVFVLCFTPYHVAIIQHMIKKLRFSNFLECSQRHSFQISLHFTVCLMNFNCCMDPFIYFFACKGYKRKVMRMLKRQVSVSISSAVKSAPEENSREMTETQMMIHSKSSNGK

SMILES	inhibition
CC1=C(C(=O)N(C(C)C)C(C)C)CC(CC(=O)NCC2CCCCC2)C(=O)N1Cc1ccccc1 (stereo unspecified)	3.31%
COc1ccc(CNC(=O)CN(c2ccc(OC)c(Cl)c2)S(=O)(=O)c2ccc(C)cc2)cc1	42% (active)
CC(=O)N1c2ccc(S(=O)(=O)NCCC(=O)N(C)C3CCCCC3)cc2CC1C (stereo unspecified)	-4.73%
Cc1nc2ccc(S(=O)(=O)NCC(=O)O)cc2s1	-11.4%
O=S(=O)(c1ccc(Sc2nnc3ccccn23)nc1)N1CCOCC1	-9.4%
COc1ccc(/C=C(/NC(=O)c2ccccc2)C(=O)Nc2cccc(C(=O)O)c2)cc1	-12.6%
CC1CN(C2CCN(C(=O)COc3ccccc3)CC2)CC(C)O1 (stereo unspecified)	-0.0245%
CCOC(=O)C1CCN(C(=O)COc2cccc3ccccc23)CC1	6.68%
CC(=O)c1cc(-c2ccccc2)n(CCC(=O)NC2CCCCCC2)c1C	-14.6%
CC(C)CN1C(=O)CN(S(C)(=O)=O)CC1(C)C(=O)NCc1ccccc1 (stereo unspecified)	-1.75%
O=C1NC(Cc2ccccc2)c2nc3ccc(Br)cc3c(=O)n2-c2cc3ccccc3cc21 (stereo unspecified)	37.7%
c1ccc(C(c2ccccc2)N2CCN(Cc3nnnn3C3CCCCC3)CC2)cc1	60.9% (active)
CN1C[C@@H](CO)O[C@@H](n2cnc3c(N4CCN(CCO)CC4)ncnc32)C1	5.76%
CCN1CCN(C(=O)N(Cc2ccc(Cl)cc2)S(=O)(=O)c2ccc(C)cc2)CC1	-6.18%
O=S(=O)(c1cccc(C(F)(F)F)c1)N1CCN(c2cnccn2)CC1	-1.02%
Cc1cc(Cl)c2oc(C(=O)N3CCC(O)(c4ccccc4)CC3)c(C)c2c1	73.4% (active)
Cc1ccc(OCC(=O)N2CCN(C(=O)c3cccnc3)CC2)cc1	50.4% (active)
Cc1ccccc1N1CC(C(=O)Nc2ccc(S(=O)(=O)N3CCCC3)cc2)CC1=O (stereo unspecified)	7.48%
O=C(Nc1ccc(S(=O)(=O)N2CCCCC2)cc1)C1CC(=O)N(c2ccc(F)cc2)C1 (stereo unspecified)	45.7% (active)
CC(C)NC(=O)NNc1c(Cl)cncc1Cl	1.07%
CC(=O)Nc1ccc(N2C(=O)CCC2=O)cc1C	4.9%
CCCn1c(NC(=O)C23CC4CC(CC(O)(C4)C2)C3)nc2ccccc21	-9.2%
Cc1cc(OCCOc2cccc3cccnc23)c(C)cc1Cl	46.6% (active)

SMILES	inhibition
Cc1ccc(S(=O)(=O)NCCSC(C)(C)C)cc1	-0.527%
CC(C)N(Cc1ccccc1)C(=S)Nc1ccc(OC(F)F)cc1	53.9% (active)
C=CC[C@H](CC(=O)N(CCO)Cc1ccccc1)C(=O)N[C@@H](COC(=O)[C@@H](CC=C)Cc1ccc(F)cc1)Cc1ccccc1	27%
CCC(C(=O)NC1CCCCC1)N(C(=O)c1snc(C(N)=O)c1N)c1ccc(OC)cc1OC (stereo unspecified)	8.28%
Cc1cccc(-n2c(O)c(C=Nc3ccccc3N)c(=O)[nH]c2=O)c1	95.3% (active)
COc1ccc([C@H]2CC(=O)C=C(c3ccc(OC(F)(F)F)cc3)C2)cc1OC	31%
Nc1nc(SCC(=O)N2CCN(S(=O)(=O)c3ccc(Cl)cc3)CC2)n[nH]1	-6.16%
O=C(c1ccc(CS(=O)(=O)c2ccccc2)o1)N1CCN(c2ccccc2)CC1	-5.95%
CC(C)(C)C1CCC(=NNC(=O)c2ccc(Br)o2)CC1 (stereo unspecified)	-9.46%
CC(C)(C)OC(=O)C[C@@H]1C/C=C\C[C@@H](CC(=O)N[C@@H](CO)Cc2ccccc2)C(=O)N2CCC[C@H]2COC1=O	1.7%
Cc1ccc(CN2CC(C(=O)NNC(=O)Cn3ccc(C(F)(F)F)n3)CC2=O)cc1 (stereo unspecified)	7.75%
COc1cc(S(=O)(=O)N(Cc2cccs2)C2CC2)ccc1-n1cnnn1	6.23%
O=C(NCC(O)c1ccc([N+](=O)[O-])cc1)C1CCCCC1 (stereo unspecified)	19.3%
Cc1cccc(OCC(O)CN2CCN(S(=O)(=O)c3ccc(C)cc3C)CC2)c1 (stereo unspecified)	54.6% (active)
O=C(OCc1nnc(-c2ccccc2)o1)c1cc(=O)[nH]c2ccccc12	-5.82%
O=C(COc1ccc2ccccc2c1)N1CCN(C(=O)c2cccs2)CC1	79.7% (active)
CC1(C(=O)Nc2ccc3c(c2)OCCO3)CCN1C(=O)Cc1cc(F)ccc1F (stereo unspecified)	-9.9%
COc1ccc([N+](=O)[O-])cc1NC(=O)CC1SC(=Nc2cccc(C)c2C)N(/N=C(\C)c2ccc(C)cc2)C1=O (stereo unspecified)	3.23%
COc1ccc(S(=O)(=O)N(CC(=O)NCc2ccco2)c2ccc(F)cc2)cc1	-6.33%
CSc1ncnc2c1ncn2CCCNCc1cccs1	-4.51%
CCc1nn(CCCC(=O)NC(C)c2ccccc2)c(=O)c2cc3occc3n12 (stereo unspecified)	-11%
O=C(NNC(=O)c1cnccc1C(F)(F)F)c1ccc(Cl)cc1	-6.52%
Cc1ccc(-c2nn(-c3ccccc3)cc2/C=C/C(=O)Nc2cccc(S(N)(=O)=O)c2)cc1	41.1% (active)
